Activity calls are given as the source filed them.
Test: A549 lung cancer cell viability effects, profiling panel, resazurin fluorescence, 24 h, PK04 Diversity Set (AID 1171)
Settings: higher = more signal, called active from +8 up or from −8 down
Note: test concentration not given here.

**Q.** For COC(=O)[C@@]1(Cc2ccc(OC)cc2)[C@H]2c3cc(C(=O)N(C)C)n(Cc4ccc(S(C)(=O)=O)cc4)c3C[C@H]2CN1C(=O)c1ccccc1, which z-score is on record?
**A.** 0.0073 (inactive)

**Q.** Which z-score does the source give for CC(C)C[C@@H]1NC(=O)[C@H](C(C)C)NC(=O)[C@@]23C(=O)N[C@@H](Cc4ccccc4)C2[C@H](C)[C@@]2(C)O[C@H]2C3/C=C/CC/C=C/CNC1=O (some centres not stated) here?
**A.** 0.612 (inactive)

**Q.** With COCCOC(=O)N1C(=O)[C@@]2(c3ccccc31)[C@H](c1ccc(O)cc1)N1[C@H](c3ccccc3)[C@H](c3ccccc3)OC(=O)[C@H]1[C@@H]2C(=O)Nc1nc2ccccc2s1 as the compound, how does the z-score read?
**A.** 0.185 (inactive)

**Q.** For CC(C)OC(=O)C=C1C[C@@H](c2ccccn2)O[C@@H](c2ccccn2)O1, which z-score is on record?
**A.** 0.118 (inactive)

**Q.** For COC(=O)[C@@]1(Cc2ccc(F)cc2)[C@H]2c3cc(C(=O)N(C)C)n(Cc4ccc(Cl)c(C(F)(F)F)c4)c3C[C@H]2CN1C(=O)c1ccccc1, which z-score is on record?
**A.** -1.27 (inactive)

**Q.** Which z-score does the source give for CC(C)(C)OC(=O)CC[C@]1(C(=O)N2CCOCC2)N=C(c2ccc(OCCCO)cc2)O[C@H]1c1ccccc1N=[N+]=[N-] here?
**A.** 1.03 (inactive)

**Q.** For C=C(C(=O)CC[C@@H](OC(=O)c1cccnc1)c1ccccc1OCCO)C(C)C, which z-score is on record?
**A.** -0.414 (inactive)

**Q.** For NCCCCCCNC(=O)[C@@H]1C[C@@H]2C(=O)NCC(=O)N2[C@@H]1c1ccc(O)cc1, which z-score is on record?
**A.** -0.368 (inactive)

**Q.** For CCCCCCc1nc(-c2cc(C)c(OC)c(C)c2)cc2c1[Si](C(C)C)(C(C)C)OC2, which z-score is on record?
**A.** 1.1 (inactive)

**Q.** Which z-score does the source give for C=CCOC(=O)[C@@H]1[C@H]2C(=O)O[C@H](c3ccccc3)[C@H](c3ccccc3)N2[C@H](c2ccc(OCCOC(=O)[C@H]3C[C@H]4C(=O)N5CCC[C@H]5C(=O)N4[C@H]3c3ccc(O)cc3)cc2)[C@@]12C(=O)Nc1ccc(I)cc12 here?
**A.** -0.685 (inactive)

**Q.** Which z-score does the source give for O=C(N1CCCCC1)[C@]1(Cc2ccccc2)N=C(c2ccc(OCCCO)cc2)O[C@@H]1c1ccccc1 here?
**A.** 0.528 (inactive)

**Q.** With CCOC(=O)[C@H]1C/C=C/C[C@H](C(=O)OCC)C(=O)O[C@H]2[C@@H](OC)O[C@H](CO)[C@@H](OC(=O)c3c(OC)cccc3OC)[C@@H]2OC1=O as the compound, how does the z-score read?
**A.** -4.38 (inactive)

**Q.** Which z-score does the source give for C=C(CCCC)/C(=C/C[C@H](OC(=O)c1ccncc1)c1ccccc1OCCO)c1cnc2ccccc2c1 here?
**A.** 0.89 (inactive)

**Q.** For CCN(CC)c1ccc(N2CC=CC34O[C@@H]5C=CCCOC(=O)C5[C@H]3C(=O)N(CCCCCCO)[C@@H]4C2=O)cc1 (some centres not stated), which z-score is on record?
**A.** 1.02 (inactive)

**Q.** Which z-score does the source give for COC(=O)[C@@]1(Cc2ccc(OC)cc2)[C@H]2c3cc(C(=O)N4CCCC4)n(CCN4CNCC4=O)c3C[C@H]2CN1C(=O)c1ccccc1 here?
**A.** -0.936 (inactive)

**Q.** For CCC(CC)C(O)C1C=CC2C(=O)NC(=O)C2N1Nc1ccccn1 (configuration not stated), which z-score is on record?
**A.** -0.801 (inactive)

**Q.** With O=C(CS)NCCCCCCNC(=O)[C@@H]1C[C@@H]2C(=O)NCC(=O)N2[C@@H]1c1cccc(OCCO)c1 as the compound, how does the z-score read?
**A.** -0.489 (inactive)

Test: HepG2 liver cancer cell viability effects, profiling panel, resazurin fluorescence, 24 h, PK04 Diversity Set (AID 1172)
Settings: higher = more signal

**Q.** Which z-score does the source give for COCC(=C=CC[C@@H](O)c1cccc(OCCO)c1)C[C@@H](O)c1ccccn1 here?
**A.** 0.353

**Q.** With C[C@@]1([C@@H](NC(=O)c2ccc(-c3ccccc3)cc2)c2ccc(Cl)cc2)C[C@H]1C1CCCCC1 as the compound, how does the z-score read?
**A.** -0.953

**Q.** Which z-score does the source give for CCc1cccc(NC(=O)O[C@H]2[C@H](OC(=O)Nc3ccccc3-c3ccccc3)[C@@H](OC(=O)Nc3ccccc3-c3ccccc3)[C@@H](OC)O[C@@H]2CO)c1 here?
**A.** -4.43

**Q.** Which z-score does the source give for C=C[C@H](CO[Si](CC)(CC)CC)N(Cc1ccc(OC(C)=O)c(OC)c1)S(=O)(=O)c1ccc(Br)cc1 here?
**A.** -0.423

**Q.** Which z-score does the source give for C[C@H]1NC(=O)[C@@]23C(=O)N[C@@H](Cc4ccccc4)C2[C@H](C)[C@@]2(C)O[C@H]2C3/C=C/C/C=C\CNC(=O)[C@@H]2CCCN2C1=O (some centres not stated) here?
**A.** 0.23

**Q.** Which z-score does the source give for CCS[C@H]1[C@@H](C(=O)O)[C@H](c2ccc(C)cc2)N(S(=O)(=O)c2ccc(C)cc2)[C@@H]1CC here?
**A.** 0

**Q.** Which z-score does the source give for COCCOC(=O)N1C(=O)[C@@]2(c3ccccc31)[C@H](C(=O)N1CCc3cc(OC)c(OC)cc3C1)[C@H]1C(=O)O[C@H](c3ccccc3)[C@H](c3ccccc3)N1[C@@H]2c1ccc(OCCO)cc1 here?
**A.** -0.484

**Q.** For [N-]=[N+]=Nc1ccccc1[C@H]1OC(c2ccc(OCCCO)cc2)=N[C@@]1(CCS(=O)(=O)c1ccccc1)C(=O)NCC(O)CO (some centres not stated), which z-score is on record?
**A.** -0.14

**Q.** With [N-]=[N+]=NCc1ccccc1[C@@H]1OC(c2ccc(OCCCO)cc2)=N[C@]1(Cc1ccccc1)C(N)=O as the compound, how does the z-score read?
**A.** 0.854

**Q.** With C=C(CCCC)C(=O)CC[C@@H](OC(=O)c1ccccc1-c1ccccc1C(=O)O)c1ccc(OCCO)cc1 as the compound, how does the z-score read?
**A.** -0.268

**Q.** For O=C(CS)NCCCCCCNC(=O)[C@@H]1C[C@@H]2C(=O)N[C@@H](Cc3ccccc3)C(=O)N2[C@@H]1c1cccc(OCCO)c1, which z-score is on record?
**A.** 0.531

**Q.** Which z-score does the source give for CC(C)C(O)C1C=CC2C(=O)N(c3ccccc3)C(=O)C2N1Nc1ccc([N+](=O)[O-])cc1 (configuration not stated) here?
**A.** -0.283

**Q.** With CC(C)N1C(=O)[C@@]2(Cc3ccccc31)c1ccccc1C(=O)N(Cc1ccccc1Cl)[C@H]2c1ccc(CO)cc1 as the compound, how does the z-score read?
**A.** 1.07

**Q.** Which z-score does the source give for C=CCC(OC(C)=O)[C@@H]1[C@@H](N(Cc2cc3ccccc3o2)C(=O)c2cccc3ccccc23)c2cc(OCCCO)ccc2N1C(=O)c1ccc(-c2ccccc2)cc1 (some centres not stated) here?
**A.** -1.11

**Q.** Which z-score does the source give for C=CCC(OC(C)=O)[C@@H]1[C@@H](N(Cc2ccc(-c3ccccc3)cc2)C(=O)Cc2ccc(OC)cc2)c2cc(OCCCO)ccc2N1C(=O)Cc1ccc2ccccc2c1 (some centres not stated) here?
**A.** -0.978

**Q.** With Cc1ccc(S[C@]2(C(=O)O)CC(=O)N(C(C)C)[C@@H]2c2ccc(CO)cc2I)cc1 as the compound, how does the z-score read?
**A.** 0.975

**Q.** With O=C1O[C@@H](c2ccccc2)[C@@H](c2ccccc2)N2[C@@H](c3ccccc3OCCO)[C@]3(C(=O)Nc4ccc(C#CC5=CCCCC5)cc43)[C@@H](C(=O)N3CCCCCCC3)[C@H]12 as the compound, how does the z-score read?
**A.** -0.868

**Q.** For O=C1OCCC/C=C\[C@H]2OC34C=CCN(Cc5ccccc5)C(=O)[C@H]3N(CCCO)C(=O)[C@@H]4C12 (some centres not stated), which z-score is on record?
**A.** -0.203

**Q.** With COC(=O)[C@@]1(Cc2ccc(OC)cc2)[C@H]2c3cc(C(=O)N(C)C)n(Cc4ccc(S(C)(=O)=O)cc4)c3C[C@H]2CN1C(=O)c1ccccc1 as the compound, how does the z-score read?
**A.** 0.0042

**Q.** With CC(C)C[C@@H]1NC(=O)[C@H](C(C)C)NC(=O)[C@@]23C(=O)N[C@@H](Cc4ccccc4)C2[C@H](C)[C@@]2(C)O[C@H]2C3/C=C/CC/C=C/CNC1=O (some centres not stated) as the compound, how does the z-score read?
**A.** 0.233

**Q.** Which z-score does the source give for COCCOC(=O)N1C(=O)[C@@]2(c3ccccc31)[C@H](c1ccc(O)cc1)N1[C@H](c3ccccc3)[C@H](c3ccccc3)OC(=O)[C@H]1[C@@H]2C(=O)Nc1nc2ccccc2s1 here?
**A.** -0.175

**Q.** With CC(C)OC(=O)C=C1C[C@@H](c2ccccn2)O[C@@H](c2ccccn2)O1 as the compound, how does the z-score read?
**A.** -0.802

**Q.** With COC(=O)[C@@]1(Cc2ccc(F)cc2)[C@H]2c3cc(C(=O)N(C)C)n(Cc4ccc(Cl)c(C(F)(F)F)c4)c3C[C@H]2CN1C(=O)c1ccccc1 as the compound, how does the z-score read?
**A.** -0.81

**Q.** Which z-score does the source give for CC(C)(C)OC(=O)CC[C@]1(C(=O)N2CCOCC2)N=C(c2ccc(OCCCO)cc2)O[C@H]1c1ccccc1N=[N+]=[N-] here?
**A.** 0.548

**Q.** With C=C(C(=O)CC[C@@H](OC(=O)c1cccnc1)c1ccccc1OCCO)C(C)C as the compound, how does the z-score read?
**A.** -0.0206

**Q.** Which z-score does the source give for NCCCCCCNC(=O)[C@@H]1C[C@@H]2C(=O)NCC(=O)N2[C@@H]1c1ccc(O)cc1 here?
**A.** -0.45

**Q.** For CCCCCCc1nc(-c2cc(C)c(OC)c(C)c2)cc2c1[Si](C(C)C)(C(C)C)OC2, which z-score is on record?
**A.** -0.206

**Q.** With C=CCOC(=O)[C@@H]1[C@H]2C(=O)O[C@H](c3ccccc3)[C@H](c3ccccc3)N2[C@H](c2ccc(OCCOC(=O)[C@H]3C[C@H]4C(=O)N5CCC[C@H]5C(=O)N4[C@H]3c3ccc(O)cc3)cc2)[C@@]12C(=O)Nc1ccc(I)cc12 as the compound, how does the z-score read?
**A.** -0.91

**Q.** With O=C(N1CCCCC1)[C@]1(Cc2ccccc2)N=C(c2ccc(OCCCO)cc2)O[C@@H]1c1ccccc1 as the compound, how does the z-score read?
**A.** 0.0053

**Q.** With CCOC(=O)[C@H]1C/C=C/C[C@H](C(=O)OCC)C(=O)O[C@H]2[C@@H](OC)O[C@H](CO)[C@@H](OC(=O)c3c(OC)cccc3OC)[C@@H]2OC1=O as the compound, how does the z-score read?
**A.** -3.51

**Q.** With C=C(CCCC)/C(=C/C[C@H](OC(=O)c1ccncc1)c1ccccc1OCCO)c1cnc2ccccc2c1 as the compound, how does the z-score read?
**A.** 0.381

**Q.** With CCN(CC)c1ccc(N2CC=CC34O[C@@H]5C=CCCOC(=O)C5[C@H]3C(=O)N(CCCCCCO)[C@@H]4C2=O)cc1 (some centres not stated) as the compound, how does the z-score read?
**A.** 0.846

**Q.** Which z-score does the source give for COC(=O)[C@@]1(Cc2ccc(OC)cc2)[C@H]2c3cc(C(=O)N4CCCC4)n(CCN4CNCC4=O)c3C[C@H]2CN1C(=O)c1ccccc1 here?
**A.** -0.66

**Q.** For CCC(CC)C(O)C1C=CC2C(=O)NC(=O)C2N1Nc1ccccn1 (configuration not stated), which z-score is on record?
**A.** -1.34

**Q.** Which z-score does the source give for O=C(CS)NCCCCCCNC(=O)[C@@H]1C[C@@H]2C(=O)NCC(=O)N2[C@@H]1c1cccc(OCCO)c1 here?
**A.** -0.3

From PubChem BioAssay
